Consider 19 compounds from PubChem BioAssay (Tox21).

A short description of test [1]: qHTS assay for small molecules that induce genotoxicity in human embryonic kidney cells expressing luciferase-tagged ATAD5 (AID 651632). Also: nearly all actives have a fitted effect of over 15% in size. Also: potency is read from the fitted curve at half-maximal effect. In short, it runs like this: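 Luminescence read-out: after 16 hr compound exposure at 37C, ATAD5-luciferase HEK293T cells received Amplite, 30 min RT, then CCD imaging. A rise in signal marks genotoxic stress.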
(In general: In qHTS, concentration-response curves come from the screen itself.)

The nature of test [2]: qHTS assay for small molecule agonists of the p53 signaling pathway - cell viability (AID 651633; calls by dose curve; also: nearly all actives have a fitted effect of over 30% in size; also: potency is read from the fitted curve at half-maximal effect). In short, it runs like this: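 p53RE-bla cells were treated with compound for 16 hours at 37 C. Cytotoxicity was then measured as CellTiter-Glo luminescence after 30 min at room temperature.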
Test [3] in a line: qHTS assay for small molecules that induce genotoxicity in human embryonic kidney cells expressing luciferase-tagged ATAD5 - cell viability (AID 651634; calls by dose curve; also: nearly all actives have a fitted effect of over 25% in size; also: potency is read from the fitted curve at half-maximal effect). The procedure, abridged:
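HEK293T ATAD5-luc cells, 2,000/well; compound 15.5 hr, 37C/5% CO2; CellTiter-Fluor 30 min, 37C; fluorescence read.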

Test [4] is described as follows: qHTS assay to test for compound auto fluorescence at 590 nm (red) in HepG2 cells (AID 720674). In short, it runs like this: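 Seeding: 2,000 HepG2 cells/well, MEM/10% FBS, overnight 37 C. Dosing: compound vs DMSO. Incubation: 1 hr, 37 C, 5% CO2. Read: fluorescence 540 ex/590 em, Rose Bengal sodium as red reference.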
A short description of test [5]: qHTS assay to test for compound auto fluorescence at 535 nm (green) in HepG2 cells (AID 720675).
A short description of test [6]: qHTS assay to test for compound auto fluorescence at 460 nm (blue) in HEK293 cells (AID 720678). In short, it runs like this:
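HEK293 cells (2,000/well, medium with 10% dialyzed FBS) attached 4-5 hr, then exposed to compound overnight at 37C, 5% CO2. Blue fluorescence read at 405/460 nm, with triamterene as reference fluorophore.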

The nature of test [7]: qHTS assay to test for compound auto fluorescence at 590 nm (red) in HEK293 cells (AID 720679). In short, it runs like this: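 HEK293 cells (2,000/well, 10% dialyzed FBS) attached 4-5 hr, then dosed with compound or DMSO and incubated overnight at 37C, 5% CO2. Red fluorescence read at 540/590 nm, Rose Bengal sodium as reference fluorophore.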
Test [8] in a line: qHTS assay for small molecule disruptors of the mitochondrial membrane potential - cell viability (AID 720634; calls by dose curve;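 also: human HepG2 liver cancer cells; series mostly up to about 83 µM; nearly all actives have a fitted effect of over 20% in size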). In short, it runs like this: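 Luminescence from CellTiter-Glo (ATP content) gave viability in HepG2 cells, read in the same wells as the MMP dye assay after 1 hr compound exposure at 37 C.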
The nature of test [9]: qHTS assay for small molecule disruptors of the mitochondrial membrane potential (AID 720635). Also: potency is read from the fitted curve at half-maximal effect. The procedure, abridged:
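HepG2 cells exposed to compound 1 hr at 37C, then Mito-MPS dye 30 min. Ratio read of aggregate (540/590 nm) versus monomer (490/535 nm) fluorescence.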

Records with an inconclusive call do not appear. Activity calls are given as the source filed them. Unless noted, calls follow the shape of the dose curve; as a rule, active = well fitted curve in the direction sought with a large enough effect in the repeat runs; inconclusive = weak or mixed curves; inactive = no such curve, though single readings can be large; an effect the other way counts as inactive or inconclusive.

As to `O=C(NNCNNC(=O)c1ccncc1)c1ccncc1`, the Potency entry in test [1], in test [2], in test [3], in [4], in [5] and in [6] was “inactive” each time. For the same compound, the Potency entry in test [7] was “inactive”.

As for `CC[C@@]1(O)C(=O)OCc2c1cc1n(c2=O)Cc2cc3c([N+](=O)[O-])cccc3nc2-1`, the Potency entry in [1], in test [8], in test [5], in test [6] and in test [7] was “inactive” each time. Besides, in test [2], the Potency is 0.473 µM (active).

`CCCCCCCCCCCCCCCCOCCOCCOCCOCCOCCOCCOCCOCCOCCOCCOCCOCCOCCOCCOCCOCCOCCOCCOCCOCCO`: the Potency entry in test [1], in test [4], in [5], in test [6] and in test [7] was “inactive” in each case. Besides, the Potency was 6.68 µM (active) in [2] and 23.7 µM (active) in test [9].

Take `C=C1CC[C@H](O)CC1=C/C=C1\CCC[C@]2(C)[C@@H]([C@H](C)CC[C@@H](O)C(C)(C)O)CC[C@@H]12`: the Potency result in [1], in test [4], in [5], in test [6] and in [7] was “inactive” each time. Besides, the Potency was 21.1 µM (active) in test [2] and 11.9 µM (active) in test [9].

Turning to `CCC(=O)OCC(=O)[C@@]1(OC(=O)CC)[C@@H](C)C[C@H]2[C@@H]3CCC4=CC(=O)C=C[C@]4(C)[C@@]3(Cl)[C@@H](O)C[C@@]21C`, the Potency entry in test [1], in test [2], in [8], in [4], in test [5] and in test [6] was “inactive” throughout. In test [7], the Potency result was “inactive”. In addition, in test [9], the Potency was 21.1 µM (active).

For the compound `O=C(CCCN1CCC(n2c(=S)[nH]c3ccccc32)CC1)c1ccc(F)cc1`, the Potency result in [1], in test [2], in test [9], in test [4], in test [5] and in test [6] was “inactive” in each case. Further, the Potency entry in test [7] is “inactive”.

`CN1CCCC(CN2c3ccccc3Sc3ccccc32)C1` (centres undefined): the Potency entry in [1], in [2], in test [8], in test [4], in test [5] and in [6] was “inactive” throughout. Further, the Potency entry in [7] is “inactive”.

Take `Clc1cc(Cl)c(OCC#CI)cc1Cl`: the Potency result in test [1], in test [4], in test [5], in [6] and in test [7] was “inactive” in each case. Further, the Potency in [2] is 26.6 µM (active); in test [9] it was 4.73 µM (active).

As to `COc1ccc(C[C@H](N)C(=O)N[C@H]2[C@@H](O)[C@H](n3cnc4c(N(C)C)ncnc43)O[C@@H]2CO)cc1`, the Potency was 1.06 µM (active) in [1], 5.96 µM (active) in [2] and 2.66 µM (active) in test [3]. Moreover, the Potency entry in test [4], in test [5], in test [6] and in test [7] was “inactive” throughout.

In the case of `C=CC[C@@H]1/C=C(\C)C[C@H](C)C[C@H](OC)[C@H]2O[C@@](O)(C(=O)C(=O)N3CCCC[C@H]3C(=O)O[C@H](/C(C)=C/[C@@H]3CC[C@@H](O)[C@H](OC)C3)[C@H](C)[C@@H](O)CC1=O)[C@H](C)C[C@@H]2OC`, the Potency entry in test [1], in [8], in [4], in test [5], in test [6] and in [7] was “inactive” throughout. In addition, the Potency in test [2] was 26.6 µM (active).

In the case of `CN[C@H]1CCc2cc(OC)c(OC)c(OC)c2-c2ccc(OC)c(=O)cc21`, the values for the Potency in [1] and in test [9] were 0.237 µM (active) and 0.335 µM (active), respectively. Further, the Potency result in test [2], in [8], in test [4], in [5], in test [6] and in test [7] was “inactive” each time.

Turning to `CC[C@H]1OC(=O)[C@H](C)[C@@H](O[C@H]2C[C@@](C)(OC)[C@@H](O)[C@H](C)O2)[C@H](C)[C@@H](O[C@@H]2O[C@H](C)C[C@H](N(C)C)[C@H]2O)[C@](C)(O)C[C@@H](C)[C@@H]2N[C@@H](COCCOC)O[C@@H]([C@H]2C)[C@]1(C)O`, the Potency entry in [1], in [2], in test [3], in [4], in test [5] and in test [6] was “inactive” in each case. Moreover, the Potency result in test [7] is “inactive”.

`CC1=C(/C=C/C(C)=C/C=C/C(C)=C/C=C/C=C(C)/C=C/C=C(C)/C=C/C2=C(C)C(=O)CCC2(C)C)C(C)(C)CCC1=O`: the Potency result in test [1], in [2], in [3], in test [4], in test [5] and in test [6] was “inactive” each time. Also, the Potency result in [7] is “inactive”.

Consider `C/C1=C2N=C(/C=C3N=C(/C(C)=C4\[N-][C@@](C)([C@@H]5N=C1[C@](C)(CCC(=O)NCC(C)OP(=O)(O)O[C@H]1[C@@H](O)[C@@H](n6cnc7cc(C)c(C)cc76)O[C@@H]1CO)[C@H]5CC(N)=O)[C@@](C)(CC(N)=O)[C@@H]4CCC(N)=O)[C@@](C)(CC(N)=O)[C@@H]\3CCC(N)=O)C(C)(C)[C@@H]/2CCC(N)=O.CC(=O)O.[Co]` (some centres undefined), for which the Potency result in [1], in test [2], in test [8], in test [4], in test [5] and in test [6] was “inactive” in each case. For the same compound, in [7], the Potency entry was “inactive”.

On to `CN1CCN(C(c2ccccc2)c2ccc(Cl)cc2)CC1` (centres undefined), for which the Potency result in [1], in [2], in test [8], in test [5], in [6] and in test [7] was “inactive” each time.

As for `CCc1ccc(S(=O)(=O)O)cc1`, the Potency result in [1], in test [2], in test [3], in test [4], in test [5] and in test [6] was “inactive” throughout. Also, in [7], the Potency result is “inactive”.

Turning to `CCN(CC)Cc1cc(Nc2ccnc3cc(Cl)ccc23)ccc1O`, the Potency result in [1], in test [2], in test [8], in test [9], in [4] and in test [5] was “inactive” throughout. Also, the Potency result in test [6] and in test [7] was “inactive” each time.

As to `CCCCC(=O)N(Cc1ccc(-c2ccccc2-c2nn[nH]n2)cc1)[C@@H](C(=O)O)C(C)C`, the Potency result in test [1], in [2], in test [3], in test [4], in test [5] and in [6] was “inactive” in each case. In [7], the Potency entry was “inactive”.

In the case of `CC1(C)C(\C=C/C=C\C=C/C=C2/N(CCCCS(=O)(=O)O)c3ccc4ccccc4c3C2(C)C)=[N+](CCCCS(=O)(=O)[O-])c2ccc3ccccc3c21`, the Potency result in test [1], in test [2], in test [8], in test [4], in test [5] and in test [6] was “inactive” throughout. For the same compound, the Potency result in test [7] was “inactive”.
